The record followed here is ChEMBL document CHEMBL3433997, “St. Jude Leishmania screening dataset” (2016).

Each structure is given as a SMILES string.

Holding throughout (assay type): functional
Assay [1] addresses Solute carrier family 2, facilitated glucose transporter member 1 (Homo sapiens) (UniProt P11166). Kind of assay: ST_JUDE_LEISH: Cytotoxicity at 2uM final concentration against transgenic Leishmania Mexicana promastigotes LmGLUT1 that are glucose transport deficient and complemented with the human glucose transporter GLUT1. Activity is measured by DNA content using SYBR green in vitro.

The target in assay [2] is Hexose transporter 1 (Plasmodium falciparum) (UniProt O97467). The experiment in a line: ST_JUDE_LEISH: Cytotoxicity at 2uM final concentration against transgenic Leishmania Mexicana promastigotes LmPfHT that are glucose transport deficient and complemented with the Plasmodium falciparum hexose transporter. Activity is measured by DNA content using SYBR green in vitro.

In assay [3] the target is Glucose transporter (Leishmania mexicana) (UniProt O61059). Kind of assay: ST_JUDE_LEISH: Cytotoxicity at 2uM final concentration against transgenic Leishmania Mexicana promastigotes LmGT2 that are glucose transport deficient and complemented with the L. Mexicana glucose transporter 2. Activity is measured by DNA content using SYBR green in vitro.

The term inhibition denotes the change of the read-out against control, counted positive when it falls.

Sequence of Solute carrier family 2, facilitated glucose transporter member 1 (Homo sapiens) (P11166 whole entry): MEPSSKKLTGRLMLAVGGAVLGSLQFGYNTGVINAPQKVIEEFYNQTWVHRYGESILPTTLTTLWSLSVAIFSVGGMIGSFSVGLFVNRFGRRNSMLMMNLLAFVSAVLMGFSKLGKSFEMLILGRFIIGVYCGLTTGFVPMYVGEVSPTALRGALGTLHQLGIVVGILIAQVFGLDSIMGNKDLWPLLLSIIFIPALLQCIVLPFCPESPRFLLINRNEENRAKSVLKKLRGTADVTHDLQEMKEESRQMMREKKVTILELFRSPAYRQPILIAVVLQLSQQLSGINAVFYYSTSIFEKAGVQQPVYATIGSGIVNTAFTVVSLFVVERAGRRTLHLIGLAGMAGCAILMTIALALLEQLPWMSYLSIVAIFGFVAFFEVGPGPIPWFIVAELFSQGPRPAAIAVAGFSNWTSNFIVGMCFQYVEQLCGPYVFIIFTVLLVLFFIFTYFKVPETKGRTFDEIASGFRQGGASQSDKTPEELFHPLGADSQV

Regarding `Cc1cc(NCCC(=O)NCc2cccc(F)c2)nc(NCCc2ccc(F)cc2)n1`, the values for the inhibition in assay [1], in assay [2] and in assay [3] were 5.01%, 3.24% and 3.7%, respectively.
The matching figures for `O=C(Nc1cccc(F)c1)c1ccc(C(=O)NC2CCN(CC3CCCCC3)CC2)cc1`: 1.87%, 5.33% and 1.84%.
The matching figures for `Cc1nc2nc(N)nc(N)c2c(C)c1Cc1ccc(C(F)(F)F)cc1`: 32.9%, 38.8% and 28.9%.
For `OCC1CCN(Cc2cccc(-c3ccc(-c4nc5cc(C(F)(F)F)ccc5[nH]4)cc3)c2)CC1`, in that order: 1.05%, 0.48% and 1.4%.
As to `COc1cc(C(=O)NC2CCN(Cc3ccccc3)CC2)ccc1-c1nc2cc(Cl)c(C)cc2[nH]1`, the inhibition was 10.1% in assay [1], 9.26% in assay [2] and 5.5% in assay [3].
Regarding `CCCCC1(c2ccc(F)cc2)NC(=O)N(CC(=O)c2cc(C)n(Cc3ccco3)c2C)C1=O` (stereo not given), the inhibition in assay [1] was -0.18%; in assay [2] it was 0.18%; in assay [3], -0.26%.
As for `Clc1cccc(CNC2CCN(CC3CCCCC3)CC2)c1`, the inhibition was found to be 4.03% in assay [1], 4.11% in assay [2] and 6.03% in assay [3].
Regarding `Cc1[nH]c(C)c(-c2ccc(-c3ccccc3Cl)nc2)c(=O)c1Br`, the inhibition is 0.1% in assay [1], 1.48% in assay [2] and -0.05% in assay [3].
For `Cc1cc(N[C@@H](Cc2ccccc2)C(=O)NC2CCCC2)nc(Nc2ccccc2)n1`, in that order: 7.17%, 7.28% and 2%.
Consider `OC1CCN(c2cc(-c3ccccn3)nc(-c3ccccn3)n2)CC1`, for which the inhibition was -1.43% in assay [1], 2.02% in assay [2] and -4.46% in assay [3].
Take `CCCCCn1c(Sc2ccc(C#N)c([N+](=O)[O-])c2)nnc1-c1ccc(Cl)cc1`: the values for the inhibition in assay [1], in assay [2] and in assay [3] were 4.31%, 4.27% and 0.12%, respectively.
For `CCOc1cc(NC(=O)Nc2ccnc3ccccc23)cc(OC)c1`, in that order: 12.6%, 10.5% and 7.94%.
Turning to `CC(C)C[C@H](NC(=O)c1cc2ccccc2s1)C(=O)N[C@H]1CCN(Cc2ccc(OCCN3CCNCC3)c3ccccc23)C1`, the inhibition in assay [1] is -0.59%; in assay [2], -2.98%; in assay [3] it was 0.51%.
For `Cc1noc(-c2ccc(N3CCC(C(=O)N4CCN(C(C)C)CC4)CC3)cc2)n1`, in that order: 1.72%, 2.07% and 2%.
The matching figures for `O=C(Nc1ccc(Cn2ncc(N3CCCNCC3)c(Cl)c2=O)cc1)Nc1ccc(SC(F)(F)F)cc1`: 3.57%, 10.1% and -1.22%.
For `CCCCCC(C)C(C)c1cc(OC(N)=O)c2c(c1)OC(C)(C)C=C2c1ccncc1` (stereo not given), in that order: -3.81%, -1.09% and -1.38%.
Consider `COc1ccc(-c2ccc(NC(=O)c3ccc(C#N)cc3)cc2)cc1CNC(C)C`, for which the inhibition is 4.24% in assay [1], 3.24% in assay [2] and 2.38% in assay [3].
Turning to `CC(=O)N1Cc2ccccc2C1=O`, the inhibition in assay [1] is 2.88%; in assay [2] it was 3.51%; in assay [3], 2.11%.
The matching figures for `Fc1cccc(COc2ccc(Nc3ncnc4sc(C#C[C@H]5CCCN5)cc34)cc2F)c1`: 0.5%, 2.54% and 0.52%.
The matching figures for `CC(C)NC(=N)NN=Cc1ccc(Cl)c(Cl)c1`: 5.7%, 2.99% and 0.07%.
The matching figures for `O=C(C=Cc1ccccc1)Nc1ccc(C#CC=Cc2ccc(NC(=O)C=Cc3ccccc3)cc2)cc1`: 2.7%, 2.84% and 2.16%.
On to `CCCc1cc(C)ccc1OCCCON1C(N)=NC(N)=NC1(C)C`, for which the inhibition was found to be 31.1% in assay [1], 45.5% in assay [2] and 25.9% in assay [3].
For `Cc1cnc(C(=O)Nc2cccc(-c3ccc(-c4nc5cc(F)ccc5[nH]4)cc3)c2)cn1`, in that order: 12.2%, 10% and 8.63%.
For `COc1cc2c(cc1NS(=O)(=O)c1ccc(OCc3ccc(Br)cc3)cc1)CCN(C1CCC1)CC2`, in that order: 0.64%, -0.8% and -0.51%.
With `CC(C)(C)c1cc(C(=O)N2CCN(c3cnccn3)CC2)n(Cc2ccccc2)n1`, the figures for the inhibition in assay [1], in assay [2] and in assay [3] were 4.57%, 4.68% and 4.9%, respectively.
Turning to `O=C(NCCN1CCCC1)c1ccc(-c2ccc(-c3nc4ccccc4[nH]3)s2)cc1`, the inhibition in assay [1] is 0.96%; in assay [2], -1.55%; in assay [3], 0.42%.
Regarding `CN1CCC(N(Cc2ccc(N3CCN(Cc4c[nH]c5ccc(Cl)cc45)CC3)nc2)C2CC2)CC1`, the inhibition in assay [1] was 9.81%; in assay [2], 4.81%; in assay [3], 10.7%.
For `CCC(=O)c1cc(C(=O)NCCc2cccc(OC)c2)ccc1OC`, in that order: 12.4%, 11.3% and 11.3%.
Turning to `CCN(CC)CCCNc1nccc(N2CCc3ncnc(Nc4ccc(OCc5cccc(F)c5)c(Cl)c4)c3C2)n1`, the inhibition in assay [1] was determined as 7.17%; in assay [2], 9.1%; in assay [3], 7.87%.
The matching figures for `CC=Cc1cc(Cc2c[nH]c(=N)[nH]c2=N)cc(CCC)c1OC`: 10.8%, 8.99% and 4.71%.
The matching figures for `COc1ccc(-c2ccccc2CNC2Cc3ccccc3C2)cc1S(=O)(=O)NCCN1CCCC1`: 2.56%, 0.5% and 2.53%.
Take `CC(C)c1cc(Oc2c(I)cc(CCCc3ncc[nH]3)cc2I)ccc1O`: the inhibition in assay [1] came out at 9.35%; in assay [2], 9.42%; in assay [3], 6.8%.
For `O=C(NCCCCCCNCc1ccc(-c2ccccc2)cc1)Nc1ccc(Cl)c(Cl)c1`, in that order: 1.38%, 0.96% and 2.28%.
For `Cc1cccc(NC(c2cccs2)c2c(NC(=O)c3ccccc3)sc(C)c2C)n1` (stereo not given), in that order: 6.21%, 3.93% and 2.13%.
For `CCN(CCCN1CCCCC1)c1cc(C)nc(Nc2ccc(C)c(Br)c2)n1`, in that order: 4.08%, 6.82% and 7.62%.
In the case of `COc1ccccc1N1CCN(C(C(=O)NCc2ccc(C)cc2)c2ccc(C)cc2)CC1` (stereo not given), the inhibition in assay [1] is -0.68%; in assay [2], -0.64%; in assay [3], -2.75%.
For `CN1CC[C@@H](Oc2cc(NC(=O)Nc3ccccc3Br)ccc2Cl)C1`, in that order: 4.94%, 3.71% and 2.59%.
For `OC(c1cccc(OCc2ccccc2)c1)C1CN(CCc2ccccc2)CCC1(O)c1ccccc1` (stereo not given), in that order: -1.45%, -0.62% and -0.2%.
As to `Nc1c2c(nc3ccc(NC(=O)c4ccc([N+](=O)[O-])cc4)cc13)CCCC2`, the inhibition was -1.93% in assay [1], -0.82% in assay [2] and -1.11% in assay [3].
The matching figures for `Cc1ccccc1Oc1ccc(Nc2ccnc(Nc3cccc(C(N)=O)c3)n2)cc1C(F)(F)F`: 4.26%, 3.48% and 1.52%.
The matching figures for `O=C(Nc1ccc(OC2CCN(Cc3ccsc3)CC2)c(Cl)c1)c1ccc(F)cc1`: 4.89%, 2.78% and 2.62%.
For `COc1ccccc1-c1cccc(-c2cccc(NC(=O)c3ccc([N+](=O)[O-])o3)c2)n1`, in that order: 11.2%, 16.8% and 9.06%.
With `O=C(NCc1ccc(Cl)c(Cl)c1)c1cc(CNC2CCNCC2)ccc1O`, the values for the inhibition in assay [1], in assay [2] and in assay [3] were 0.91%, 5.71% and 2.11%, respectively.
The matching figures for `COc1cc2nc(Nc3ccc(N4CCOCC4)cc3)nc(N)c2cc1OC`: 0.99%, 2.3% and -0.6%.
For `CO/C(=C/C=C/c1cc2cc(Cl)c(Cl)cc2[nH]1)C(=O)NC1CC(C)(C)N(C)C(C)(C)C1`, in that order: 2.45%, 0.74% and -0.41%.
